# Laboratory results taken from paper PMC7862700, “An all-to-all approach to the identification of sequence-specific readers for epigenetic DNA modifications on cytosine”.
# Legend:
# Assay in all cases: DAPPL (digital affinity profiling via proximity ligation, sequencing); 10 mM Tris-HCl pH 7.5, 50 mM NaCl, 1 mM DTT, 4% glycerol, room temperature, 30 min; GST-TFs on glutathione beads, 16-mer random dsDNA library, 0.1% formaldehyde crosslink after washing; high values mean tight binding
# [1] = target: T1, FLI1 (Homo sapiens, UniProt Q01543 1-452); settings: protein: recombinant; tags: N-terminal GST; dsDNA, one strand shown
# T1 sequence: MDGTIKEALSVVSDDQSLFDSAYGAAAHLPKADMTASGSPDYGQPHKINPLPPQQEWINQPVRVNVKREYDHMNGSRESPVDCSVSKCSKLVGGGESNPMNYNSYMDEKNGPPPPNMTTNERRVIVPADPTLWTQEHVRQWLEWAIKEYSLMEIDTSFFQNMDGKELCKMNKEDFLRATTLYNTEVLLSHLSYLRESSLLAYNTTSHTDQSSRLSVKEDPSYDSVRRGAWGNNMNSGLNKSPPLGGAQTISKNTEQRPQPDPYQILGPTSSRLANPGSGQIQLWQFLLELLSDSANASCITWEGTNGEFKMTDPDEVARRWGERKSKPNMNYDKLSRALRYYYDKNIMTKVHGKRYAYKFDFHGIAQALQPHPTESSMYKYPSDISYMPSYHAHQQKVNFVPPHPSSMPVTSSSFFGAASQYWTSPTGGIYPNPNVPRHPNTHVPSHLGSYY
# How it was run: (§1)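 Pools were built from human transcription factors expressed in yeast as GST fusions, captured on glutathione beads and DNA-barcoded, along with a tag-only sample. Incubation with 200 nmole of a 16-mer random double-stranded DNA library lasted 30 min at room temperature in Tris/NaCl/DTT/glycerol buffer, and was followed by washing, 0.1% formaldehyde crosslinking, proximity ligation, PCR amplification and Illumina NextSeq500 sequencing. Binding signal is the quotient of each hexamer's read frequency for a factor and its frequency for the tag-only sample.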
# [2] = target: T2, ELK1 (Homo sapiens, UniProt P19419 1-428); settings: protein: recombinant; tags: N-terminal GST; dsDNA, one strand shown
# T2 sequence: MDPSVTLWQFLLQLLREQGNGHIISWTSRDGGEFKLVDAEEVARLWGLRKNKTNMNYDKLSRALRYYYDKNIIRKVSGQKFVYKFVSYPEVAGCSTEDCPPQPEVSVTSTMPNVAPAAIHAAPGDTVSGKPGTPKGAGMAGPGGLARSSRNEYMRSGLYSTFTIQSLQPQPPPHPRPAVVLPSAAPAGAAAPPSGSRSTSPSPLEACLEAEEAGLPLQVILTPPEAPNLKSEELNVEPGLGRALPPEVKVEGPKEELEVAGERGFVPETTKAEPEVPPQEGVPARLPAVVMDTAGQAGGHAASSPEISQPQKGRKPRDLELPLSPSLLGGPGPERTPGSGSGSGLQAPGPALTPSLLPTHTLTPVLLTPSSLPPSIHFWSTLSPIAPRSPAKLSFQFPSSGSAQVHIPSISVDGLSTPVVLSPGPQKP
# How it was run: as §1
# [3] = target: T3, GABPA (Homo sapiens, UniProt Q06546 1-454); settings: protein: recombinant; tags: N-terminal GST; dsDNA, one strand shown
# T3 sequence: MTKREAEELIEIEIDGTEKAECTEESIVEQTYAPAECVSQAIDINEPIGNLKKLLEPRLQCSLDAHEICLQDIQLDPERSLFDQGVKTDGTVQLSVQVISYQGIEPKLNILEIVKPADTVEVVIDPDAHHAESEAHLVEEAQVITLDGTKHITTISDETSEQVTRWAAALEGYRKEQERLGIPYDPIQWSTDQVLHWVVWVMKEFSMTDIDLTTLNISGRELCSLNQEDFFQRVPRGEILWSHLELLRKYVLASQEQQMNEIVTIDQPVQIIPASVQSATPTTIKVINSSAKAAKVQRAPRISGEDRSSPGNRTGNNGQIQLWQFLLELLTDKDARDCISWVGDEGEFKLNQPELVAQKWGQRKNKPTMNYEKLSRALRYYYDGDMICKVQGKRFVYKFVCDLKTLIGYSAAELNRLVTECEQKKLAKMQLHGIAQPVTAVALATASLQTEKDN
# How it was run: as §1
# [4] = target: T4, ERG (Homo sapiens, UniProt P11308 1-479); settings: protein: recombinant; tags: N-terminal GST; dsDNA, one strand shown
# T4 sequence: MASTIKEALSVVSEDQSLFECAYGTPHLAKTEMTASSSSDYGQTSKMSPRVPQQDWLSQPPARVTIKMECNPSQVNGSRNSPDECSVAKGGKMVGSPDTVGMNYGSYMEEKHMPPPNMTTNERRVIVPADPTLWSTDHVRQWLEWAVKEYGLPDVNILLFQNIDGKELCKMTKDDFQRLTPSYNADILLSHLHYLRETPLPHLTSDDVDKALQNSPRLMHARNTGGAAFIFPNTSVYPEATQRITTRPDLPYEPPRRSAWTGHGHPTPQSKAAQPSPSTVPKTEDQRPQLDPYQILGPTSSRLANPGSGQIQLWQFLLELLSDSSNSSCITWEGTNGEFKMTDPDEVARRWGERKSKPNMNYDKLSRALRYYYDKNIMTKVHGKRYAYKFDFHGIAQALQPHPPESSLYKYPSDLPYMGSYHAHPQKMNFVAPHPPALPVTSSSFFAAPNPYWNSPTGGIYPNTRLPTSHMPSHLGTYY
# How it was run: as §1
# [5] = target: ELF1 (Homo sapiens, UniProt P32519 1-619); settings: protein: recombinant; tags: N-terminal GST; dsDNA, one strand shown
# How it was run: as §1
# [6] = target: T5, EHF (Homo sapiens, UniProt Q9NZC4 1-300); settings: protein: recombinant; tags: N-terminal GST; dsDNA, one strand shown
# T5 sequence: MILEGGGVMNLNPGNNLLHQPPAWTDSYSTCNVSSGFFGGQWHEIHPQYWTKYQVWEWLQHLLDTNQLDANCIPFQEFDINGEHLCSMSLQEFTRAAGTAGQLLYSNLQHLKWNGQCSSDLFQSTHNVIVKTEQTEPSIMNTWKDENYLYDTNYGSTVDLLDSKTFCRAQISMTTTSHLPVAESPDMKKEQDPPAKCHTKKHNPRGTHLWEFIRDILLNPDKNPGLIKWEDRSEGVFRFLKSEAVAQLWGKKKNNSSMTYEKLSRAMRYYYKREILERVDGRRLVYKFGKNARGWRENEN
# How it was run: as §1
# [7] = target: SPI1 (Homo sapiens, UniProt P17947 1-270); settings: protein: recombinant; tags: N-terminal GST; dsDNA, one strand shown
# How it was run: as §1
# [8] = target: SPIB (Homo sapiens, UniProt Q01892 1-262); settings: protein: recombinant; tags: N-terminal GST; dsDNA, one strand shown
# How it was run: as §1
# [9] = target: T6, ELK3 (Homo sapiens, UniProt P41970 1-407); settings: protein: recombinant; tags: N-terminal GST; dsDNA, one strand shown
# T6 sequence: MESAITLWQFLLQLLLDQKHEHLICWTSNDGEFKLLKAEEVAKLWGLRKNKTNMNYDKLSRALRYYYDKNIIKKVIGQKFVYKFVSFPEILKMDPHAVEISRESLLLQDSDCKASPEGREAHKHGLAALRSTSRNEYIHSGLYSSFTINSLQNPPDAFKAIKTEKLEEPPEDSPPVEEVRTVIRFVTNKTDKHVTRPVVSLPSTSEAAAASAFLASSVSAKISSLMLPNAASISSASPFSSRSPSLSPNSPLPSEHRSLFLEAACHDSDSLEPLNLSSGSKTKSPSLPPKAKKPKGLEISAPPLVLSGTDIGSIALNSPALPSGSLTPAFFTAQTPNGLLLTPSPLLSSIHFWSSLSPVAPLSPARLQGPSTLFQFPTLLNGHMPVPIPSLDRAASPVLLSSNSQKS
# How it was run: as §1
# [10] = target: T7, FEV (Homo sapiens, UniProt Q99581 1-238); settings: protein: recombinant; tags: N-terminal GST; dsDNA, one strand shown
# T7 sequence: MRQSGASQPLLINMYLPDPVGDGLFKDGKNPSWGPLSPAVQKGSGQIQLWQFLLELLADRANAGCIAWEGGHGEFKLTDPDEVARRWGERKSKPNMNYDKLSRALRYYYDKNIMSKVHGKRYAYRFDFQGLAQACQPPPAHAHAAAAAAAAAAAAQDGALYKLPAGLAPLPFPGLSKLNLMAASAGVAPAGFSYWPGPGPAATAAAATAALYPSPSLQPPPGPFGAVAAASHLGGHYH
# How it was run: as §1
# [11] = target: ETV5 (Homo sapiens, UniProt P41161 1-510); settings: protein: recombinant; tags: N-terminal GST; dsDNA, one strand shown
# How it was run: as §1
# [12] = target: HSF1 (Homo sapiens, UniProt Q00613 1-529); settings: protein: recombinant; tags: N-terminal GST; chain copies: 3; dsDNA, one strand shown
# How it was run: as §1
# [13] = target: T8, SPIC (Homo sapiens, UniProt Q8N5J4 1-248); settings: protein: recombinant; tags: N-terminal GST; dsDNA, one strand shown
# T8 sequence: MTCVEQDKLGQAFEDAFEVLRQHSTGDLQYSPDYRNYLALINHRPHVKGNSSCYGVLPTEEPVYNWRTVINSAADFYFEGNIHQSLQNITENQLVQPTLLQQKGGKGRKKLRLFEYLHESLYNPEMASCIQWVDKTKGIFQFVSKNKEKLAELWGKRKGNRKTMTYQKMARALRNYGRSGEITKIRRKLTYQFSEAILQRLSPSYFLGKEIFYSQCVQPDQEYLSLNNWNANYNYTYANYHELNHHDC
# How it was run: as §1
# [14] = target: ELF4 (Homo sapiens, UniProt Q99607 1-663); settings: protein: recombinant; tags: N-terminal GST; dsDNA, one strand shown
# How it was run: as §1
# [15] = target: T9, ELK4 (Homo sapiens, UniProt P28324-2 1-405); settings: protein: recombinant; tags: N-terminal GST; dsDNA, one strand shown
# T9 sequence: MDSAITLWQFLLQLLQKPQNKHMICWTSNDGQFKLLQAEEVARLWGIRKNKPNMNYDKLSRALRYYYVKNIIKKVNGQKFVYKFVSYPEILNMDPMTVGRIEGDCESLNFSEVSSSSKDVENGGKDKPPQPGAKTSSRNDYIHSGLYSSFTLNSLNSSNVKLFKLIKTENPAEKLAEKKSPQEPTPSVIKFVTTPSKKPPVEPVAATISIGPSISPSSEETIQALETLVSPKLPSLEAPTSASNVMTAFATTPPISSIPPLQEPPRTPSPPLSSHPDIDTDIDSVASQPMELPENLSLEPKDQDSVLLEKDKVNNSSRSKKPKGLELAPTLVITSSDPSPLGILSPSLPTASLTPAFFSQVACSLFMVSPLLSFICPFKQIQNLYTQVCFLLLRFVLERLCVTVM
# How it was run: as §1
# [16] = target: T10, ETV2 (Homo sapiens, UniProt O00321 1-342); settings: protein: recombinant; tags: N-terminal GST; dsDNA, one strand shown
# T10 sequence: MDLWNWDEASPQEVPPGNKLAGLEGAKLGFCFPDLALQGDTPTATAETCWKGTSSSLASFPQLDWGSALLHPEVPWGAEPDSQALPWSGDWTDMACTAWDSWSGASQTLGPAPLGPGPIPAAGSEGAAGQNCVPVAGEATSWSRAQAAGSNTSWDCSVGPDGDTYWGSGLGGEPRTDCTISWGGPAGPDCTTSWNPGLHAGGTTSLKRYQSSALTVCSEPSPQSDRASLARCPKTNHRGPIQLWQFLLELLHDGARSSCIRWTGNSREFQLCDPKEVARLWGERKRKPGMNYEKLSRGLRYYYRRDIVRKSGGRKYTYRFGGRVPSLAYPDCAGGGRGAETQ
# How it was run: as §1
# [17] = target: T11, ELF3 (Homo sapiens, UniProt P78545 1-371); settings: protein: recombinant; tags: N-terminal GST; dsDNA, one strand shown
# T11 sequence: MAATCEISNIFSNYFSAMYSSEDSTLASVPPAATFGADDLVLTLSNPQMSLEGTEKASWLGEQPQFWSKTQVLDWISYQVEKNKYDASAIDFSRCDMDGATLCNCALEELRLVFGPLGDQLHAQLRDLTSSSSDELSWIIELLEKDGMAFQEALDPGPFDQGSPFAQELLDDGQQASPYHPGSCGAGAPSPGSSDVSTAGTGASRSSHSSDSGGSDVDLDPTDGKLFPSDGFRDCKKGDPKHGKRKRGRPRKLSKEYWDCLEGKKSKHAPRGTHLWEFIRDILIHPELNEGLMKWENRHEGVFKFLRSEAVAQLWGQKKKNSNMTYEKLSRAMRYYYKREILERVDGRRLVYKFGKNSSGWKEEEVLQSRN
# How it was run: as §1
# [18] = target: CRX (Homo sapiens, UniProt O43186 1-299); settings: protein: recombinant; tags: N-terminal GST; dsDNA, one strand shown
# How it was run: as §1
# [19] = target: ETV1 (Homo sapiens, UniProt P50549 1-477); settings: protein: recombinant; tags: N-terminal GST; dsDNA, one strand shown
# How it was run: as §1
# ETV5, sequence (P41161 whole entry): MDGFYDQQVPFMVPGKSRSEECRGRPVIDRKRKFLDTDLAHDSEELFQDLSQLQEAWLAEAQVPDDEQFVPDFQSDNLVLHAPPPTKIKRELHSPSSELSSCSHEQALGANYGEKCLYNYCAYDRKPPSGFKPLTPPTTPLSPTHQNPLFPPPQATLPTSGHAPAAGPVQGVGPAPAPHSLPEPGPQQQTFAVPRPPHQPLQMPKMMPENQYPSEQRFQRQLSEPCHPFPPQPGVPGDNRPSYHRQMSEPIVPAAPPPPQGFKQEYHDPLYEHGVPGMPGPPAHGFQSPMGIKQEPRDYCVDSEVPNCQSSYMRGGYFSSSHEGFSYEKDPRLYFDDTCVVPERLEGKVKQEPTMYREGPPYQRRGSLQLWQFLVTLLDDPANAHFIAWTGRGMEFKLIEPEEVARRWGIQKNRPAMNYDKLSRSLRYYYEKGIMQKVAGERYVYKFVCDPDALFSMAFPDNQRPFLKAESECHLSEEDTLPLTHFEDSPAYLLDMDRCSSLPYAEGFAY
# ELF1, sequence (P32519 whole entry): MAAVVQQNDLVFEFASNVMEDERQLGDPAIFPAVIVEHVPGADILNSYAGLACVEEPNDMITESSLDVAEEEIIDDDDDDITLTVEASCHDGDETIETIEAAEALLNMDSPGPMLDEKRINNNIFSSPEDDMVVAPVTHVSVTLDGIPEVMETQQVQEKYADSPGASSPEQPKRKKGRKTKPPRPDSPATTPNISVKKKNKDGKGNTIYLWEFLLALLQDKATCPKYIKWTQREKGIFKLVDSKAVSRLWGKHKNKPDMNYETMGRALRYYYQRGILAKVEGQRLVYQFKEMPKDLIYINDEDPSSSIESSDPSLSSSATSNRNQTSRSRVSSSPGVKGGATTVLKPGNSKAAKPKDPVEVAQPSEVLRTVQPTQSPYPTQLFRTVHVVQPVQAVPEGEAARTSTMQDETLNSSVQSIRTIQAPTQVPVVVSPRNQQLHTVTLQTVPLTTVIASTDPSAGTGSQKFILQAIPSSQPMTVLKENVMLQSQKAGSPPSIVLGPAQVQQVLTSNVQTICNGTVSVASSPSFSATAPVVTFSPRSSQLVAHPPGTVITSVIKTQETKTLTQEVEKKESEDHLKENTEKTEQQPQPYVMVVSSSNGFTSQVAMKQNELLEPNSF
# SPIB, sequence (Q01892 whole entry): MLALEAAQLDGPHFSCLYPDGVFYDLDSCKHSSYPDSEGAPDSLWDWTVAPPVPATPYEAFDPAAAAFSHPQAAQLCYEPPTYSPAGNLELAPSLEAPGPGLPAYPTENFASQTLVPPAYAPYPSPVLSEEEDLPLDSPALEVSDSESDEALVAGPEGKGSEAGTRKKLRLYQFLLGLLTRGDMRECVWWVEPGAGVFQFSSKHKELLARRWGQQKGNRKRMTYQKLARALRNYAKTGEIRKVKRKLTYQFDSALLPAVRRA
# CRX, sequence (O43186 whole entry): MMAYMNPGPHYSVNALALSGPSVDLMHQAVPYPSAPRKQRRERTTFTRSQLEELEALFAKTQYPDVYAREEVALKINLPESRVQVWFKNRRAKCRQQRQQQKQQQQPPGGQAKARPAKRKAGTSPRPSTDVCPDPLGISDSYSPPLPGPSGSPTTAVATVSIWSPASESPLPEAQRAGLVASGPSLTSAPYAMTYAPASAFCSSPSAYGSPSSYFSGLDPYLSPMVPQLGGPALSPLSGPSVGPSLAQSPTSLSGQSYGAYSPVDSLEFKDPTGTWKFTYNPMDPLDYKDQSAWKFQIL
# ELF4, sequence (Q99607 whole entry): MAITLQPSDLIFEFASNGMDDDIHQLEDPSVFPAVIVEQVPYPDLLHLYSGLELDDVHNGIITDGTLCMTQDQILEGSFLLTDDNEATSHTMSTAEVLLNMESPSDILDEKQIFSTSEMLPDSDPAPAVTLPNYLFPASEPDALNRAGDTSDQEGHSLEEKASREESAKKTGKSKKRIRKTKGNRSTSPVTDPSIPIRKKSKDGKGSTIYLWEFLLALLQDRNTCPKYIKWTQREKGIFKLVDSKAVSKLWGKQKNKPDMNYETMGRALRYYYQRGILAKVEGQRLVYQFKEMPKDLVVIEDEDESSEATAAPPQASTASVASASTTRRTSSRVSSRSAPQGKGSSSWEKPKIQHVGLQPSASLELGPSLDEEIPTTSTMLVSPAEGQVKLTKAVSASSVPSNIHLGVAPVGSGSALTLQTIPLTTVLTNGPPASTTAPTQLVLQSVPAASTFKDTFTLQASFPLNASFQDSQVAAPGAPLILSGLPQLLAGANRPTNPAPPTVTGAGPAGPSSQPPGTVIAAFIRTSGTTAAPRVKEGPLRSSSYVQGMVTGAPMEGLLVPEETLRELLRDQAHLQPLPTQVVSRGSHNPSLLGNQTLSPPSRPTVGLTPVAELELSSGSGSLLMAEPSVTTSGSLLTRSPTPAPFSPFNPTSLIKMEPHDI
# ETV1, sequence (P50549 whole entry): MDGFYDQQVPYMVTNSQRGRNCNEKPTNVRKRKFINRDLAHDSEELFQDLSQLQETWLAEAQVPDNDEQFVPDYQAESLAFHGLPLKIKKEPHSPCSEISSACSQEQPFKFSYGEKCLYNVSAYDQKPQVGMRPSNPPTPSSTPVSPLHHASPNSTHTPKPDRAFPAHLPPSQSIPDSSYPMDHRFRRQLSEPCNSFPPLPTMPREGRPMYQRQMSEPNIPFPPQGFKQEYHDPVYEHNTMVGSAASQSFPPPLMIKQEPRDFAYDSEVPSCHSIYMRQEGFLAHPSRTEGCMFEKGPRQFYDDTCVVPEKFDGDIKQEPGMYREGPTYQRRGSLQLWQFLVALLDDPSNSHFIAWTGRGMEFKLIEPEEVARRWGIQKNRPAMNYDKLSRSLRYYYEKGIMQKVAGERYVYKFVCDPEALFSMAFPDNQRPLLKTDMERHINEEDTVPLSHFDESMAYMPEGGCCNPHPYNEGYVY
# HSF1, sequence (Q00613 whole entry): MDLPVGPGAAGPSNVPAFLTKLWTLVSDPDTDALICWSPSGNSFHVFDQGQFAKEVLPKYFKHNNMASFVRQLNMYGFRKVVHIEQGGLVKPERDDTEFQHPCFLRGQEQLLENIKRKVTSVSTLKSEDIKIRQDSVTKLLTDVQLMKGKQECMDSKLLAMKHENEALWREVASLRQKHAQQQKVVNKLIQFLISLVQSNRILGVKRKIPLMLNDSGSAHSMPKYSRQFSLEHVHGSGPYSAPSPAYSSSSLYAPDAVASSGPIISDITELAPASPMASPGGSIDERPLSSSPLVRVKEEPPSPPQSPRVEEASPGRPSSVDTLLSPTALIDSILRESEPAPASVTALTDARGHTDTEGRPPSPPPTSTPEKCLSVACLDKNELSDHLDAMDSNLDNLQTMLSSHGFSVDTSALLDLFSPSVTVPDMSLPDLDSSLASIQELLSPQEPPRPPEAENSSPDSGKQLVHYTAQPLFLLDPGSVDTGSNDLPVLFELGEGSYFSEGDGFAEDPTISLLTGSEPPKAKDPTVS
sequence,measurement,setting,value
CTTGTG,binding signal,[1],"1.57 fold enrichment (6-mer frequency, TF over GST control)"
same,binding signal,[2],"1.58 fold enrichment (6-mer frequency, TF over GST control)"
same,binding signal,[3],"1.45 fold enrichment (6-mer frequency, TF over GST control)"
same,binding signal,[4],"1.45 fold enrichment (6-mer frequency, TF over GST control)"
same,binding signal,[5],"1.46 fold enrichment (6-mer frequency, TF over GST control)"
same,binding signal,[6],"1.44 fold enrichment (6-mer frequency, TF over GST control)"
same,binding signal,[7],"1.46 fold enrichment (6-mer frequency, TF over GST control)"
same,binding signal,[8],"1.68 fold enrichment (6-mer frequency, TF over GST control)"
same,binding signal,[9],"1.6 fold enrichment (6-mer frequency, TF over GST control)"
same,binding signal,[10],"1.39 fold enrichment (6-mer frequency, TF over GST control)"
same,binding signal,[11],"1.51 fold enrichment (6-mer frequency, TF over GST control)"
same,binding signal,[12],"1.25 fold enrichment (6-mer frequency, TF over GST control)"
same,binding signal,[13],"1.45 fold enrichment (6-mer frequency, TF over GST control)"
same,binding signal,[14],"1.59 fold enrichment (6-mer frequency, TF over GST control)"
same,binding signal,[15],"1.26 fold enrichment (6-mer frequency, TF over GST control)"
same,binding signal,[16],"1.44 fold enrichment (6-mer frequency, TF over GST control)"
same,binding signal,[17],"1.5 fold enrichment (6-mer frequency, TF over GST control)"
same,binding signal,[18],"1.25 fold enrichment (6-mer frequency, TF over GST control)"
same,binding signal,[19],"1.44 fold enrichment (6-mer frequency, TF over GST control)"
